Common to all, as to details: treatment time: 24 h
Assay [1] deals with A549-ACTB-RAB5A. Briefly: lowest phenotypically active concentration; higher = less potent. A digest of the protocol: (§1)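 After 24 h at 0.3, 1, 3 or 9 µM, with four wells per treatment, fifteen gene-edited A549, HepG2 and WPMY1 reporter lines carrying BFP, GFP and RFP/FusionRed were imaged live. Each well's live-cell features were expressed relative to solvent control wells. Deviation required ≥3 of 4 wells past the 95th percentile of control Euclidean distances, and reproducibility a median replicate Pearson correlation over the 95th percentile of non-replicates. Phenotypic activity rested on both.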

Assay [2] has as its system A549-ACTB-RAB5A. As to the kind of experiment: phenotypically active (imaging signature differs from DMSO and reproducible) at any of 0.3-9 uM (binary (1 = active, 0 = inactive)); higher = active. A digest of the protocol: as §1
In another assay the test system is A549-CANX-COX4. The description is as above. A digest of the protocol: as §1
The subject of assay [3] is A549-GM130-SQSTM1. Described as above. In a few lines:
as §1

For another assay, the system named is A549-TP53BP1-CLTA. Described as above. A digest of the protocol:
as §1

Another assay relates to A549-TUBA1B-RELA. The description is as above. A digest of the protocol: as §1
The subject of assay [4] is HepG2-ACTB-RAB5A. The assay is described as above. In a few lines: as §1
The next assay relates to HepG2-CANX-COX4. The description is as above. In a few lines:
as §1

Another assay concerns HepG2-GM130-SQSTM1. The description is as above. A digest of the protocol:
as §1

The next assay has as its system HepG2-TP53BP1-CLTA. Described as above. A digest of the protocol:
as §1

A further assay has as its system HepG2-TUBA1B-RELA. The assay is described as above. In a few lines:
as §1

For the next assay, the system named is WPMY1-ACTB-RAB5A. The assay is described as above. In a few lines:
as §1

Another assay relates to WPMY1-CANX-COX4. Described as above. In a few lines:
as §1

The next assay relates to WPMY1-GM130-SQSTM1. The description is as above. In a few lines:
as §1

In another assay the test system is WPMY1-TP53BP1-CLTA. The description is as above. In a few lines:
as §1

The subject of a further assay is WPMY1-TUBA1B-RELA. The assay is described as above. In a few lines: as §1
Assay [5] deals with A549-GM130-SQSTM1. As to the kind of experiment: lowest phenotypically active concentration; higher = less potent. A digest of the protocol:
as §1

In assay [6] the test system is HepG2-ACTB-RAB5A. The assay is described as above. In a few lines: as §1

The structures appear in SMILES notation.

In the case of `Cc1c[nH]c2ncnc(-c3ccc(NC(=O)N(CCO)c4ccccc4)cc3)c12`, the “lowest phenotypically active concentration” value with A549-ACTB-RAB5A [1] came to 9 µM. Also, the phenotypically active in the assay on A549-ACTB-RAB5A [2] is 1 (active); in the assay on A549-CANX-COX4, 0 (inactive); in the assay with A549-GM130-SQSTM1 [3] it was 0 (inactive); with A549-TP53BP1-CLTA, 0 (inactive); in the assay with A549-TUBA1B-RELA, 0 (inactive); in the assay on HepG2-ACTB-RAB5A [4], 0 (inactive). Besides, the phenotypically active in the assay on HepG2-CANX-COX4, in the assay on HepG2-GM130-SQSTM1, in the assay with HepG2-TP53BP1-CLTA, in the assay on HepG2-TUBA1B-RELA, with WPMY1-ACTB-RAB5A and with WPMY1-CANX-COX4 was 0 (inactive) each time. Moreover, the phenotypically active was 0 (inactive) with WPMY1-GM130-SQSTM1, 0 (inactive) in the assay on WPMY1-TP53BP1-CLTA and 1 (active) in the assay with WPMY1-TUBA1B-RELA.

Consider `COc1cc2nc3occc3c(OC)c2cc1OC` [Kokusaginine], for which the “lowest phenotypically active concentration” value in the assay on A549-GM130-SQSTM1 [5] is 3 µM. The phenotypically active was 0 (inactive) in the assay with A549-ACTB-RAB5A [2]; 0 (inactive) with A549-CANX-COX4; 1 (active) with A549-GM130-SQSTM1 [3]; 0 (inactive) in the assay on A549-TP53BP1-CLTA; 0 (inactive) with A549-TUBA1B-RELA; 0 (inactive) in the assay with HepG2-ACTB-RAB5A [4]. The phenotypically active in the assay with HepG2-CANX-COX4, in the assay with HepG2-GM130-SQSTM1, with HepG2-TP53BP1-CLTA, with HepG2-TUBA1B-RELA, in the assay with WPMY1-ACTB-RAB5A and with WPMY1-CANX-COX4 was 0 (inactive) each time. In addition, the phenotypically active in the assay with WPMY1-GM130-SQSTM1, with WPMY1-TP53BP1-CLTA and with WPMY1-TUBA1B-RELA was 0 (inactive) each time.

As to `OCCOCCN1CCN(C2=Nc3ccccc3Sc3ccccc32)CC1` [Quetiapine hemifumarate], the “lowest phenotypically active concentration” value in the assay with A549-GM130-SQSTM1 [5] turned out to be 9 µM. In addition, the phenotypically active is 0 (inactive) in the assay on A549-ACTB-RAB5A [2]; 0 (inactive) with A549-CANX-COX4; 1 (active) in the assay on A549-GM130-SQSTM1 [3]; 0 (inactive) in the assay on A549-TP53BP1-CLTA; 0 (inactive) with A549-TUBA1B-RELA; 0 (inactive) in the assay on HepG2-ACTB-RAB5A [4]. Besides, the phenotypically active with HepG2-CANX-COX4, with HepG2-GM130-SQSTM1, in the assay on HepG2-TP53BP1-CLTA, in the assay with HepG2-TUBA1B-RELA, with WPMY1-ACTB-RAB5A and in the assay with WPMY1-CANX-COX4 was 0 (inactive) throughout. Moreover, the phenotypically active with WPMY1-GM130-SQSTM1, with WPMY1-TP53BP1-CLTA and in the assay with WPMY1-TUBA1B-RELA was 0 (inactive) throughout.

For the molecule `COc1ccc(CCc2nc3c(C)c(-c4c(C)noc4C)c(C)cc3n2CCN2CCOCC2)cc1`, in the assay on A549-GM130-SQSTM1 [5], the “lowest phenotypically active concentration” value came to 9 µM. Besides, the phenotypically active with A549-ACTB-RAB5A [2] is 0 (inactive); in the assay with A549-CANX-COX4 it was 0 (inactive); in the assay on A549-GM130-SQSTM1 [3] it was 1 (active); with A549-TP53BP1-CLTA it was 0 (inactive); with A549-TUBA1B-RELA, 0 (inactive); with HepG2-ACTB-RAB5A [4], 0 (inactive). Also, the phenotypically active in the assay on HepG2-CANX-COX4, with HepG2-GM130-SQSTM1, in the assay with HepG2-TP53BP1-CLTA, in the assay with HepG2-TUBA1B-RELA, in the assay on WPMY1-ACTB-RAB5A and with WPMY1-CANX-COX4 was 0 (inactive) throughout. The phenotypically active in the assay with WPMY1-GM130-SQSTM1, in the assay with WPMY1-TP53BP1-CLTA and with WPMY1-TUBA1B-RELA was 0 (inactive) throughout.

On to `Cc1cc2sc(NC(=O)Cc3ccccc3)nc2cc1Cl`, for which the “lowest phenotypically active concentration” value in the assay with A549-GM130-SQSTM1 [5] stood at 3 µM. The phenotypically active with A549-ACTB-RAB5A [2] was 0 (inactive); with A549-CANX-COX4, 0 (inactive); in the assay on A549-GM130-SQSTM1 [3], 1 (active); with A549-TP53BP1-CLTA, 0 (inactive); in the assay with A549-TUBA1B-RELA it was 1 (active); with HepG2-ACTB-RAB5A [4] it was 0 (inactive). Moreover, the phenotypically active in the assay with HepG2-CANX-COX4, in the assay with HepG2-GM130-SQSTM1, with HepG2-TP53BP1-CLTA, with HepG2-TUBA1B-RELA, in the assay on WPMY1-ACTB-RAB5A and with WPMY1-CANX-COX4 was 0 (inactive) each time. The phenotypically active in the assay with WPMY1-GM130-SQSTM1, in the assay with WPMY1-TP53BP1-CLTA and with WPMY1-TUBA1B-RELA was 0 (inactive) each time.

Take `Nc1ncnc2c1ncn2[C@@H]1O[C@H](CO)[C@@H](O)[C@H]1O` [Adenosine]: in the assay with HepG2-ACTB-RAB5A [6], the “lowest phenotypically active concentration” value is 9 µM. Also, the phenotypically active with A549-ACTB-RAB5A [2] was 0 (inactive); in the assay with A549-CANX-COX4, 0 (inactive); in the assay with A549-GM130-SQSTM1 [3], 0 (inactive); in the assay with A549-TP53BP1-CLTA, 0 (inactive); with A549-TUBA1B-RELA, 0 (inactive); in the assay with HepG2-ACTB-RAB5A [4], 1 (active). Further, the phenotypically active in the assay on HepG2-CANX-COX4, in the assay on HepG2-GM130-SQSTM1, in the assay on HepG2-TP53BP1-CLTA, with HepG2-TUBA1B-RELA, with WPMY1-ACTB-RAB5A and in the assay with WPMY1-CANX-COX4 was 0 (inactive) throughout. For the same molecule, the phenotypically active with WPMY1-GM130-SQSTM1, in the assay on WPMY1-TP53BP1-CLTA and in the assay on WPMY1-TUBA1B-RELA was 0 (inactive) each time.

The record behind these values is the supplement of paper PMC7411054.
